A selection: hits, their analogues and other compounds. The true share with any hit is near 15%.
ALOX12 inh = blocks human arachidonate 12S-lipoxygenase; P18054; purified 12hLO, xylenol orange hydroperoxide absorbance; Potency, µM (titrated, usually from 108 µM), hits mostly inhibitors; actives 1.1% (n = 580,000); AID 1671190
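Purified human 12hLO (150 nM final) in 25 mM Hepes, 0.01% Triton X-100, pH 7.0 was preincubated 15 min at room temperature with compound. Then 40 uM arachidonic acid was added, 30 min. Hydroperoxide was read by Fe-XO absorbance ratio 573/405 nm.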
VP16 counter = inhibits Gal4-VP16 luciferase reporter, ROR gamma counter-screen; actives 3.5% (n = 310,000); Potency, µM (titrated, usually from 53.6 µM), actives largely listed as inhibitors; Drosophila S2 Gal4-VP16 UAS-luciferase, luminescence, 20 h;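 note: Gal4-VP16 expression switched on by copper sulfate through the metallothionein promoter; nearly all actives have a fitted effect of over 50% in size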
ELG1 DNA repair = blocks ELG1-dependent DNA repair in HEK293T cells; HEK293T ELG1-luciferase reporter, luminescence, 16 h; DNA damage induced by 5-fluorouridine; Potency, µM (titrated, usually from 46.1 µM), usual class: inhibitors; actives 2.3% (n = 330,000); AID 504467; note: nearly all actives have a fitted effect of over 55% in size
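Cells (2,000 per well) received 5-fluorouridine plus test compound or DMSO and were incubated 16 hr at 37 °C, 5% CO2. Luciferase activity was read by luminescence 30 min after ONE-Glo addition; signal suppression marked inhibition of damage-induced ELG1 function.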
TDP1 cell CPT = DT40-hTDP1 cell growth loss with CPT. chicken DT40 Tdp1-/-;hTDP1 cells + 20 nM CPT, ATP luminescence, 48 h. AID 686979. actives 12% (n = 420,000). Potency, µM (doses to about 46.2 µM), actives largely listed as inhibitors; note: nearly all actives have a fitted effect of over 55% in size
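Chicken DT40 Tdp1-/- cells complemented with human TDP1, 400 cells/well, exposed to compounds plus 20 nM camptothecin for at least 48 h at 37 C; viability read as ATP content by CellTiter-Glo luminescence.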
RORg inh = blocks mouse ROR gamma transcriptional activity; actives 5.4% (n = 310,000); P51450; Potency, µM (top dose mostly 53.6 µM), hits mostly inhibitors; Drosophila S2 Gal4-RORgamma UAS-luciferase reporter, 20 h; note: nearly all actives have a fitted effect of over 60% in size
Target sequence (P51450 whole entry, looked up, the tested form may be a part): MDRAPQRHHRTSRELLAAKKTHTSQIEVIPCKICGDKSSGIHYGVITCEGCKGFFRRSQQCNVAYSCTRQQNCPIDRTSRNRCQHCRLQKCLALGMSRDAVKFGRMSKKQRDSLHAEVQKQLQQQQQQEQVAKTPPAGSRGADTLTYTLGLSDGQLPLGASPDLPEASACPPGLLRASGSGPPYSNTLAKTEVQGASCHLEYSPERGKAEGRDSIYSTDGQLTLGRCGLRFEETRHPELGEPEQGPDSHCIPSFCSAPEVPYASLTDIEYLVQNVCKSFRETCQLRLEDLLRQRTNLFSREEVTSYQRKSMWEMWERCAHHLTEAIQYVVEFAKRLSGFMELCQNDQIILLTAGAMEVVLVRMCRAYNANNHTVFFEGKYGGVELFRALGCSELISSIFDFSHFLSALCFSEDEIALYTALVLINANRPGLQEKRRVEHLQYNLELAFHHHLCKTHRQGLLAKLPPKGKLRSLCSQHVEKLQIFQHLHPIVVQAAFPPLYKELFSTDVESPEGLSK
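In this cell-based reporter format, copper sulfate (700 uM final) drives Gal4–ROR gamma fusion expression from a metallothionein promoter in Drosophila Schneider cells; compounds preincubated 1 hr, reporter read after 20 hr at ambient temperature.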
TDP1 cell noCPT = qHTS for Inhibitors of human tyrosyl-DNA phosphodiesterase 1 (TDP1): qHTS in cells in absence of CPT. DT40 Tdp1-/- hTDP1 cells, no CPT, ATP luminescence, 48 h. Potency, µM (series often up to 46.2 µM), actives largely listed as inhibitors. actives 15% (n = 420,000). AID 686978, 2013; note: nearly all actives have a fitted effect of over 55% in size
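Growth kinetics read by CellTiter-Glo luminescence after ≥48 hr at 37 °C. Cells: DT40 Tdp1-/- stably carrying human TDP1, 400 per well, compound exposure in the absence of CPT (DMSO vehicle).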
Numbers stand for hits; [ ] = remark or other dose. Calls come from the whole dose curve; as a rule, active = well fitted curve in the direction sought with a large enough effect; inconclusive = small, poorly fitted or top-dose-only effect, or another doubt; inactive = no such curve, though single readings can be large; an effect the other way counts as inactive or inconclusive.

Screening COc1cccc(NC(=O)c2cc(-c3ccco3)nc3ccccc23)c1 returned ALOX12 inh inconclusive, TDP1 cell CPT inactive and TDP1 cell noCPT inconclusive.
COc1ccccc1-c1cccc([C@@H]2C[C@H]3[C@H](CON3C)CN2S(=O)(=O)c2ccccc2C)c1 was read as ALOX12 inh inactive, TDP1 cell CPT 14.6µM and TDP1 cell noCPT 20.6µM.
For CCc1nc2c(cnn2-c2ccc(F)cc2)c(=O)n1-c1ccc(N2CCC(C)CC2)cc1 the results were ALOX12 inh inactive, VP16 counter inconclusive, ELG1 DNA repair 16µM, TDP1 cell CPT 16µM, RORg inh inactive and TDP1 cell noCPT 15µM.
Screening COc1cccc(C2C=C(c3ccc(C)cc3)Nc3c(C(=O)Nc4ccc(F)cc4)cnn32)c1OC (centres undefined) returned ALOX12 inh inactive, TDP1 cell CPT inconclusive and TDP1 cell noCPT 18µM.
Screening CCc1ccccc1NC(=O)Cc1c(C)nc2nc(-c3cccs3)nn2c1C returned ALOX12 inh inactive.
Screening CCCNc1nc2ccccc2nc1C(=O)Nc1ccc(Cl)cc1 returned ALOX12 inh inactive.
`Cc1ccc(C)c(C(=O)C(C)Oc2ccc(C#N)cc2)c1` (centres undefined) gave ALOX12 inh inactive.
Screening COc1ccccc1CNC(=S)Nc1ccc(F)cc1 returned ALOX12 inh inactive, VP16 counter 6.3µM, ELG1 DNA repair inactive, TDP1 cell CPT inactive, RORg inh 7.9µM and TDP1 cell noCPT 5.2µM.
`CC(=O)c1ccc(SCC(=O)NCCC2=CCCCC2)c(F)c1` gave ALOX12 inh inactive.
CC(c1nc2ccccc2n1CC(=O)N(c1ccccc1)C(C)C)N1CCOCC1 (centres undefined) was read as ALOX12 inh inactive.
CCOc1ccc(CNC(=O)c2ccc(Sc3ccc(Cl)cc3)c(NC(C)=O)c2)cc1 was read as ALOX12 inh inconclusive, VP16 counter inactive, ELG1 DNA repair inconclusive, TDP1 cell CPT 23µM, RORg inh inactive and TDP1 cell noCPT 18µM.
For CC/C=C\CCOC(=O)C(C)C the results were ALOX12 inh inactive.
COc1cc(C(=O)Nc2cccc(NC(=O)c3ccccc3)c2)cc(OC)c1OC was read as ALOX12 inh inactive, VP16 counter inactive, ELG1 DNA repair inconclusive, TDP1 cell CPT inconclusive, RORg inh inactive and TDP1 cell noCPT inactive.
Screening O=C(Nc1ccc(NC(=O)c2ccc(Cl)cc2Cl)cc1)c1ccc2c(c1)OCO2 returned ALOX12 inh inconclusive, VP16 counter inactive, ELG1 DNA repair inactive, TDP1 cell CPT inactive, RORg inh inactive and TDP1 cell noCPT inactive.
Cc1ccc(S[C@@H](CCN2CC[C@H](O)CCC2=O)c2ccccc2)cc1 was read as ALOX12 inh 35µM, VP16 counter inactive, ELG1 DNA repair inactive, TDP1 cell CPT inactive, RORg inh inactive and TDP1 cell noCPT inactive.
For COC(=O)c1ccc(C(=O)OC)c(NC(=O)c2c(-c3ccccc3)noc2C)c1 the results were ALOX12 inh inactive, TDP1 cell CPT 6.5µM and TDP1 cell noCPT 6.5µM.
For CC(=O)NC(c1cccc(F)c1)c1nc(-c2cccc(C(=O)O)c2)cs1 (centres undefined) the results were ALOX12 inh inactive, TDP1 cell CPT inactive and TDP1 cell noCPT inactive.
`CCC1(c2ccccc2)NC(=O)N(CC(=O)Nc2cc(S(=O)(=O)N3CCCCC3)ccc2N(C)C)C1=O` (centres undefined) gave ALOX12 inh inactive, ELG1 DNA repair inactive, TDP1 cell CPT inconclusive and TDP1 cell noCPT 21µM.
CN(C)CCNc1ccc(CO)c2oc3ccc(O)cc3c(=O)c12 was read as ALOX12 inh inconclusive, TDP1 cell CPT 0.13µM and TDP1 cell noCPT 0.65µM.
`Cc1noc(NS(=O)(=O)c2ccc(NC(=O)CSc3nnc(-c4ccccc4)n3C3CCCCC3)cc2)c1C` gave ALOX12 inh inactive, VP16 counter inactive, ELG1 DNA repair inactive, TDP1 cell CPT inactive, RORg inh inactive and TDP1 cell noCPT inactive.
Screening COc1ccccc1CNC(=O)c1ccc2nc(C)c(N(C)Cc3ccc(NC(C)=O)cc3)n2c1 returned ALOX12 inh inconclusive, TDP1 cell CPT 16.4µM and TDP1 cell noCPT 14.6µM.
For CCOc1ccc(-c2cc(NC(=O)c3ccc(C)cc3)c(C(=O)OC)s2)cc1 the results were ALOX12 inh inactive, TDP1 cell CPT inactive and TDP1 cell noCPT inactive.
For Cc1cc(Cl)ccc1NC(=O)NCC1CCOCC1 the results were ALOX12 inh inactive.
Screening O=C(O)c1ccccc1/C=N/NC(=O)c1cc(-c2ccco2)nc2ccccc12 returned ALOX12 inh inconclusive, VP16 counter inactive, ELG1 DNA repair inactive, TDP1 cell CPT inactive, RORg inh inactive and TDP1 cell noCPT inactive.
Screening CCCNC(=O)NC(=O)CSc1nc2ccccc2c(=O)n1CC1CCCO1 (centres undefined) returned ALOX12 inh inactive.
Screening CCC(C)c1ccc(NC(=S)NCc2ccccc2OC)cc1 (centres undefined) returned ALOX12 inh inconclusive, VP16 counter 8.9µM, ELG1 DNA repair inconclusive, TDP1 cell CPT inconclusive, RORg inh 2.2µM and TDP1 cell noCPT 23µM.
`COc1ccc(C2=C(Nc3ccc(Br)c(C)c3)c3ccccc3C2=O)cc1` gave ALOX12 inh inactive, TDP1 cell CPT 7.31µM and TDP1 cell noCPT 11.6µM.
CCOc1ccc(C(=O)Nc2ncc(C)s2)cc1OCC was read as ALOX12 inh inactive.
CCOc1ccc(-n2c(-c3ccccc3)c[n+]3c2CCCCC3)cc1 was read as ALOX12 inh inactive, VP16 counter 3.5µM, ELG1 DNA repair inconclusive, TDP1 cell CPT 0.15µM, RORg inh inconclusive and TDP1 cell noCPT 0.029µM.
`O=C(CCc1nc(-c2ccncc2)no1)NCc1cccnc1-n1cncn1` gave ALOX12 inh inactive.
For CCOc1ccc(OCCSc2nc3cc(S(=O)(=O)N(C)C)ccc3o2)cc1 the results were ALOX12 inh inactive.
O=C(CSc1nc2[nH]ncc2c(=O)[nH]1)NCc1ccccc1 was read as ALOX12 inh inactive, VP16 counter inactive, ELG1 DNA repair inactive, TDP1 cell CPT inactive, RORg inh inactive and TDP1 cell noCPT inactive.

Assay outcomes deposited in PubChem BioAssay by National Center for Advancing Translational Sciences (NCATS).
